Assay results reported in the supplement of paper PMC12636033.
± gives the standard deviation of the averaged measurements. Whole data set: some 33,000 sequences, median “E-score (rank enrichment, -0.5 to 0.5)” near -0.0028, cut for the highest 2% near 0.23. Shown is part of a subset that was picked to be rich in the highest values.

test system: 2Sb-muMax20 (muMax20 with two 1,3-bis(methyl)benzene Cys staples, A13C/A17C and Q88C/A92C, C-terminal Lys); test: PBM 8-mer E-score (E-score (rank enrichment, -0.5 to 0.5)); higher = stronger preferential binding
Protocol: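 Protein binding microarray (universal PBM chip covering all 10-mers in fixed probe flanks) with chemically synthesized human Max(13-93) bHLH-LZ analogs (not full-length Max) bearing noncanonical residues (hArg, Tha, Aib, Nle at 65) and aromatic Cys staples. Read-out per 8-mer (and its reverse complement): E-score (rank-based enrichment, -0.5 to 0.5) and Z-score of median probe intensity.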

Sequence	PBM 8-mer E-score
CCTCATTA	0.251 ± 0.052
CCCCCTAA	-0.037 ± 0.031
AATATGAA	0.271 ± 0.004
ATTTCAGG	-0.054 ± 0.037
CTCCCCTC	0.147 ± 0.072
GAATATTA	0.238 ± 0.066
AGTATCTA	0.329 ± 0.0077
ATTACACC	0.254 ± 0.06
CGCCGCCC	-0.0329 ± 0.11
ACATAACA	0.107 ± 0.034
AACCCCTA	0.176 ± 0.0048
CCACGTGC	0.376 ± 0.054
CCTAAACC	0.0137 ± 0.051
CGGGGGAA	-0.121 ± 0.028
CATACAGA	-0.0476 ± 0.0072
ATTGAAGC	0.00997 ± 0.0075
AAGTATTA	0.157 ± 0.094
GACATTAA	0.0446 ± 0.036
GGCGGGAA	0.0557 ± 0.014
ACCTCGAC	-0.178 ± 0.084
ATGGCCGA	-0.0989 ± 0.12
AGTATTAT	-0.0141 ± 0.036

Sequence	PBM 8-mer E-score
CTTAATGA	0.0296 ± 0.046
ACCCACCC	0.417 ± 0.02
TCCGGGAA	-0.184 ± 0.07
AAGTATGT	0.0914 ± 0.0063
AAAGGCGA	0.17 ± 0.0091
TATATCCA	0.157 ± 0.048
ACGTGGAC	0.15 ± 0.054
GCCCTGTA	0.032 ± 0.063
ATGTAGAG	0.0764 ± 0.027
ACTTATGC	-0.0277 ± 0.024
CTCTTAAG	-0.0478 ± 0.022
ATCACAAA	0.187 ± 0.032
GAACGATA	0.0756 ± 0.039
CATAGCTA	0.17 ± 0.065
CATAGATG	-0.111 ± 0.065
ATAGATAC	0.239 ± 0.02
CGGGGATA	0.0352 ± 0.012
GATAATAC	0.234 ± 0.042
ATTACCCG	0.0122 ± 0.03
ACTAATAT	0.0629 ± 0.074
AGAACAAA	0.13 ± 0.046
AGACAATC	0.113 ± 0.029

Sequence	PBM 8-mer E-score
CACTGCGG	-0.115 ± 0.052
ATCGTAAT	0.246 ± 0.023
TGACCCCA	0.111 ± 0.032
AGTCGCAT	0.00112 ± 0.0029
CGGCAAAG	-0.127 ± 0.016
AACATAAA	0.145 ± 0.0096
GATGCGAC	0.0229 ± 0.095
CTGTTTTA	0.24 ± 0.013
ACCCTCTG	-0.181 ± 0.025
CGTAGAAA	-0.0374 ± 0.016
TGCCCAAA	-0.17 ± 0.028
ACGTGTGG	0.151 ± 0.034
CGTCCGAA	-0.121 ± 0.017
CTGCATTC	0.0548 ± 0.014
TGTTATAA	0.261 ± 0.021
AAAGCAAT	0.268 ± 0.011
ATTGGGGG	0.0136 ± 0.03
CGTGGCAG	-0.0638 ± 0.045
ACAATAAA	0.157 ± 0.082
TAAACTAA	0.233 ± 0.028
AGCCTGCC	-0.0253 ± 0.013
CATCTACA	0.137 ± 0.025

Sequence	PBM 8-mer E-score
GACCCACA	0.0373 ± 0.043
GAAATCAC	0.0559 ± 0.039
CCTGAAAC	-0.0931 ± 0.062
CGTATTTA	0.2434 ± 0.0022
ACCTATCG	0.13 ± 0.048
GTACTAAA	0.0714 ± 0.032
AACATGCT	0.0156 ± 0.11
AGCTTAGC	-0.123 ± 0.011
TGCCCCCA	0.0887 ± 0.0026
ATGCGGGC	-0.00019 ± 0.029
TCCACCCA	0.0351 ± 0.068
CAGGGGCA	0.0503 ± 0.027
CATGCAAG	0.0851 ± 0.0044
ATATTCAC	0.193 ± 0.047
CTCAGGTA	-0.158 ± 0.024
ACTCCCCT	0.266 ± 0.028
AGCGCAGA	-0.126 ± 0.074
AGTTAGAA	0.0284 ± 0.083
TAAATATA	0.238 ± 0.0035
CATGATTC	0.0849 ± 0.046
